# NPC1 prom act: activates the NPC1 promoter. Huh7 NPC1 promoter luciferase reporter, 24 h. Potency, µM (top dose mostly 9.22 µM), for inactives: at the highest dose activation, actives largely listed as activators. actives 2.4% (n = 320,000); note: % of control where 0% means no effect; nearly all actives have a fitted effect of over 60% in size
#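 Stable NPC1-promoter luciferase Huh7 line; cpd (DMSO) 24 h, 37 °C, 5% CO2; Amplite luciferase reagent 10 min RT; luminescence readout. qHTS format.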
# SMN2 splice up: increases expression of the SMN2 splice variant; Potency, µM (top dose mostly 46.1 µM), for the others: at the highest dose activity change, positive = activation, actives largely listed as activators; AID 1458; HEK293 SMN2-luciferase splicing reporter, luminescence, 30-36 h; actives 2.8% (n = 210,000); note: % of control where 0% means no effect; nearly all actives have a fitted effect of over 55% in size
#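 HEK293 cells carry an SMN2 minigene-luciferase reporter in which exon 7 inclusion puts luciferase in frame. Cells were seeded at 2000 cells/well, attached for 10-12 hours, then exposed to compounds for 30-36 hours at 37C before ONE-Glo luminescence.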
# Rab9 promoter act: activates the Rab9 promoter. actives 2.8% (n = 320,000). Huh7 Rab9 promoter-luciferase reporter, luminescence, 24 h. Potency, µM (doses to about 9.22 µM), for inactives: at the highest dose activation, negative = inhibition, most hits filed as activators; note: % of control where 0% means no effect; nearly all actives have a fitted effect of over 60% in size
#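 Huh7 cells stably carrying a Rab9 promoter-luciferase reporter, 1500 cells per well in OP-MEM I with 10% FBS, treated with compound 24 hours at 37C. Luciferase activity read by luminescence after 10 minutes with Amplite reagent.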
# FLuc modulator: counter-screen for miR-21 project: firefly luciferase inhibitors or activators. P08659. purified FLuc, Km substrates, luminescence inhibition. Potency, µM (doses to about 57.5 µM), for the others: at the top dose activity change, negative = inhibition, usual class: inhibitors. actives 6.9% (n = 360,000). AID 588342;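 note: plate controls were vehicle for no effect and reference inhibitor for full effect; nearly all actives have a fitted effect of over 55% in size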
# Target sequence (P08659 whole entry, looked up): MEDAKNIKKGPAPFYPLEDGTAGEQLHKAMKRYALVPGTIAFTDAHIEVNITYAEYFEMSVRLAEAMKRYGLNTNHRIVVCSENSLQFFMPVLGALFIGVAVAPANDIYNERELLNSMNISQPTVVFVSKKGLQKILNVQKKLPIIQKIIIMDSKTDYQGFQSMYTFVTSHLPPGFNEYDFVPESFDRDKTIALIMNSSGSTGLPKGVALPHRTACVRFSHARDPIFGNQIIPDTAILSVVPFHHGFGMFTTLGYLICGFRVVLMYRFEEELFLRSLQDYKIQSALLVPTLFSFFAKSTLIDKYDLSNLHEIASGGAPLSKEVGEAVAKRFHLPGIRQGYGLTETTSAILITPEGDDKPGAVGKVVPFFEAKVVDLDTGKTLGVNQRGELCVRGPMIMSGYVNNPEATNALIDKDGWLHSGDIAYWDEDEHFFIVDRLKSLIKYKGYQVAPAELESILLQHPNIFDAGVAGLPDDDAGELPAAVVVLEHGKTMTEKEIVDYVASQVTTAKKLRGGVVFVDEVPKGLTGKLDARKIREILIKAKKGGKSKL
#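 Purified P. pyralis luciferase, 10 nM final, with Km-level 10 uM D-luciferin and 10 uM ATP in 50 mM Tris acetate pH 7.5, 10 mM Mg acetate, 0.01% Tween-20, 0.05% BSA; 6-point qHTS titration about 60 µM downward; luminescence read.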
# ELG1 genotox: genotoxicity induction in ELG1-luciferase HEK293T cells; Potency, µM (doses to about 46 µM), without a hit: at the top dose activity change, positive = activation, usual class: activators; AID 504466; actives 1.3% (n = 330,000); HEK293T ELG1-luciferase reporter, luminescence, 16 h; note: % of control where 0% means no effect; nearly all actives have a fitted effect of over 60% in size
#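 Cells (2,000/well) expressing the ELG1-luciferase fusion are dosed by pin tool and kept 16 hr at 37 °C, 5% CO2. Signal comes from ONE-Glo luciferase reagent after 30 min at room temperature.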
# Active calls of the source: *; ? = inconclusive; nt = no result given; ! = not active in a repeat; [ ] = dose if it differs, or a comment. This is a sample that favours compounds with a hit; in the whole collection about 7.5% have one here. Calls come from the whole dose curve; as a rule, active = well fitted curve in the direction sought with a large enough effect; inconclusive = small, poorly fitted or top-dose-only effect, or another doubt; inactive = no such curve, though single readings can be large; an effect the other way counts as inactive or inconclusive. Potency is the fitted concentration of half-maximal effect.
SMILES,NPC1 prom act,SMN2 splice up,Rab9 promoter act,FLuc modulator,ELG1 genotox
CC(Sc1nnc(-c2ccccc2F)n1C1CC1)C(=O)NCc1ccco1 (configuration not stated),1%,nt,-3%,5%,1%
Nc1ccccc1SCc1cn2ccccc2n1,2.2µM*,11µM*,1.8µM*,6.7µM*,?
C/C(=N/NC(=O)c1cccc(N2CCCC2=O)c1)c1ccncc1,?,nt,3.2µM*,15µM*,?
O=C(NC(=S)Nc1ccc2cn[nH]c2c1)c1ccccc1,3.5µM*,18µM*,4.5µM*,19µM*,3%
CCOc1cccc(C(=O)Nc2ccc(N(CC)CC)cc2)c1,15%,23%,7%,13µM*,?
O=C1COc2ccc(C(=O)COC(=O)c3ccccc3[N+](=O)[O-])cc2N1,20%,nt,?,1.5µM*,9%
CC(=O)Oc1cccc(NC(=O)c2cccc(C(=O)Nc3cccc(OC(C)=O)c3)c2)c1,6%,nt,7%,?,2%
Cc1c(C(=O)N2CCNCC2)oc2ccccc12,1%,nt,0%,-1%,-1%
c1ccc(-c2csc(-n3cccn3)n2)cc1,19%,1%,23%,27µM*,2%
Cc1nc(COC(=O)c2ccc(CO)cc2)cs1,1%,-17%,-5%,4%,1%
O=C(Nc1nc2c(s1)CCCC2)c1cccc(S(=O)(=O)N2CCCc3ccccc32)c1,-5%,-77%,-3%,-20%,8%
Clc1ccccc1CSc1nc2ccncc2[nH]1,?,13µM*,3.5µM*,15µM*,18µM*
COc1ccc(-c2cn3c(C)c(C(=O)Nc4cccc(NC(C)=O)c4)sc3n2)cc1,9%,-18%,-3%,9.5µM*,2%
COc1ccc(-c2nc3ccccc3c(=O)o2)cc1OC,10%,7%,17%,8.5µM*,10%
CCn1nnc(NC(=O)c2ccc(Br)o2)n1,2%,nt,0%,-5%,-2%
O=C(N=Nc1c(O)n(Cc2ccccc2)c2ccccc12)c1cc2ccccc2cc1O,?,10µM*,?,1.1µM*,?
COc1ccc(N2C(=O)C(Cl)=C(Nc3ccccc3O)C2=O)cc1,3%,-30%,6%,?,13%
Cc1ccc(C(=O)Nc2cccc(NC(=O)CN3CCCCC3)c2)cc1,12%,nt,9%,19µM*,1%
O=C(COC(=O)c1ccccc1-n1cnnn1)c1ccc(F)c(F)c1,14%,nt,13%,?,?
O=C1C2C3C=CC(CC3)C2C(=O)N1/N=C/c1c[nH]c2ccccc12 (configuration not stated),?,92%,?,9.5µM*,25%
CCOC(=O)c1sc(NC(=O)c2c(C)nn(Cc3ccccc3)c2C)cc1C,1%,-12%,-8%,21µM*,-25%
Cc1ccc(-c2nc3ccc(Cl)cn3c2Nc2ccccc2C)s1,nt,28%,nt,-1%,nt
CN(CC(=O)Nc1ccccc1Br)C(=O)CCC1CCCC1,?,nt,?,19µM*,?
Cc1cccc(C(=O)Nc2cccc(OC(=O)c3cccc(C)c3)c2)c1,10%,-4%,3%,-26%,?
COc1ccccc1NS(=O)(=O)c1ccc(C(=O)OCC(=O)NCc2ccco2)cc1,-2%,-8%,-7%,4%,0%
SMILES,NPC1 prom act,SMN2 splice up,Rab9 promoter act,FLuc modulator,ELG1 genotox
CC(=O)CCc1ccc(OCC(=O)Nc2cccc(S(=O)(=O)N(C)c3ccccc3)c2)cc1,-2%,nt,-12%,11µM*,-2%
O=C(C1CCCO1)N1CCN(C(=S)Nc2ccc(Br)cc2)CC1 (configuration not stated),-1%,nt,17%,4%,-2%
CC(=O)OCC(=O)[C@@]1(O)CC[C@H]2[C@@H]3CCC4=CC(=O)C=C[C@]4(C)[C@H]3C(=O)C[C@@]21C,-5%,nt,13%,-1%,0%
Cc1nc2ccc(NC(=O)CCC3CCCC3)cc2s1,?,nt,?,12µM*,?
CCc1ccc(Nc2ncc3c(n2)CC(c2ccc(OC)cc2)CC3=O)cc1 (configuration not stated),-2%,-15%,-1%,5%,0%
COc1ccc([N+](=O)[O-])cc1/C=N/Nc1nc(N2CCCCC2)nc(N2CCCCC2)n1,9%,-42%,-8%,2%,-11%
CCCN(CCC)CCNC(=O)c1cc2c(=O)n(C)c3ccccc3c2n1C,-1%,27%,-8%,-1%,17%
O=C(c1ccc(-c2cccc(Cl)c2)o1)N1CCN(c2ccc([N+](=O)[O-])cc2)CC1,1%,-14%,0%,2%,7%
CC(C)Oc1cccc(C(=O)Nc2ccc(CN3CCOCC3)cc2)c1,6%,-48%,1%,12µM*,-4%
Cc1ccc(C(=O)/C=C/c2ccccc2)o1,-4%,-22%,-4%,2.4µM*,-1%
CSCc1ccc(C(=O)NC(C)c2cnn(-c3ccccn3)c2C)o1 (configuration not stated),0%,nt,16%,-24%,4%
COC(=O)c1ccc(NC(=O)CSc2nnc(COc3ccc4c(c3)CCCC4)o2)cc1,5%,nt,5%,-10%,-1%
CSCCNC(=O)c1ccc(C(C)(C)C)cc1,4µM*,?,4µM*,3µM*,?
COc1ccc(C(=O)NCc2nnc(SCC(=O)c3ccccc3)o2)cc1,-3%,nt,3%,-2%,-3%[9.26 µM]
COc1cc(OC)c(NC(=O)COc2ccccc2-c2nnc(-c3ccccc3)o2)cc1Cl,nt,nt,nt,0%,nt
Cc1cc(C)n2nc(-c3ccc(Br)cc3)cc2n1,3.5µM*,nt,?,2.7µM*,?
CCc1ccc2nc3sc(C(=O)N4CCc5ccccc54)c(N)c3cc2c1,2%,-10%,-2%,-8%,11%
COc1ccc(/C=N/N=C/c2ccc(OC)c(O)c2)cc1O,-1%,0%,3%,24µM*,-1%
COc1ccc(Nc2ccc(OC)cc2)cc1,?,nt,?,19µM*,nt
COc1ccccc1OCC(=O)Nc1cccc(S(=O)(=O)NC2=NCCCCC2)c1,-1%,nt,0%,-13%,0%
CSc1ccc(/C=C/C(=O)c2ccc(NC(=O)Cc3ccccc3)cc2)cc1,0%,-10%,4%,12µM*,-4%
O=C(Nc1ccc(NC(=O)c2sc3ccccc3c2Cl)cc1)c1ccco1,-3%,-7%,-5%,0%,23µM*
O=C(Nc1ccc(Nc2ccccc2)cc1)Nc1ccccc1Cl,?,nt,?,11µM*,?
O=C(CCC(=O)c1ccc(Oc2ccccc2)cc1)Nc1ccc(C(=O)O)cc1,-1%,nt,0%,19µM*,0%
CC1(C)Cc2ccccc2C(N/N=C/c2ccc([N+](=O)[O-])cc2)=N1,-3%,-21%,-2%,-6%,5%
Cc1ccc(-c2csc(N/N=C/c3ccco3)n2)cc1,?,26%,?,9.5µM*,15%
